Assay results from PubChem BioAssay (EPA / NIEHS).
Results filed as inconclusive are left out. The source made the active and inactive calls. The calls were made as follows: active = hit-call score of the fitted dose curve at least 0.9, where 1 is the maximum; inconclusive = response in the unintended direction; inactive = score below 0.9.

How the values were obtained:
[1] = TOX21_p53_BLA_p2_viability: Viability Assessment in the Tox21 HCT-116 p53 Agonism Beta-lactamase Assay, Phase 2 (AID 2283591);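 also: actives lower the ATP signal meaning cytotoxicity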
Outline: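 HCT116 p53-bla cells, 4000/well, dosed after 5 h plating (217-fold dilution of DMSO stocks) and incubated 16 h at 37C. Viability taken as cellular ATP by CellTiter-Glo luminescence after 30 min RT; signal loss marks cytotoxicity.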

[2] = TOX21_p53_BLA_p3_viability: Viability Assessment in the Tox21 HCT-116 p53 Agonism Beta-lactamase Assay, Phase 3 (AID 2283593)
Outline: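 HCT116 cells, 4000/well, dosed 5 h after plating by pin transfer (217-fold dilution from DMSO stock) and incubated 16 h at 37C, 5% CO2. Viability read as ATP luminescence with CellTiter-Glo after 30 min at room temperature.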

[3] = TOX21_p53_BLA_p4_viability: Viability Assessment in the Tox21 HCT-116 p53 Agonism Beta-lactamase Assay, Phase 4 (AID 2283597);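 also: hits lower the luminescence signal meaning cytotoxicity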
Outline: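 Following a 16 h exposure at 37C, the treated HCT116 wells were first read for the FRET ratio. They were then lysed with CellTiter-Glo, and ATP luminescence was recorded after 30 min at room temperature.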

[4] = TOX21_p53_BLA_p5_viability: Viability Assessment in the Tox21 HCT-116 p53 Agonism Beta-lactamase Assay, Phase 5 (AID 2283600)
Outline: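 After the 460/530 nm beta-lactamase measurement, the wells received an ATP-detection luciferase reagent; signal was read 30 min later at RT. Compound treatment lasted 16 h on cells pre-incubated 5 h post-seeding.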

[5] = target: Cellular tumor antigen p53 (Homo sapiens) (UniProt P04637); assay: TOX21_p53_BLA_p4_ratio: Tox21 HCT-116 p53 Agonism Beta-lactamase Assay, Ratio, Phase 4 (AID 2283601)
Outline: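 HCT-116 p53 beta-lactamase reporter cells (4000/well) preincubated 5 h, then compound (217-fold dilution of DMSO stock) for 16 h at 37C. CCF4-AM substrate added 2 h at room temperature; 460/530 nm emission ratio fitted upward versus DMSO.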

[6] = target: Cellular tumor antigen p53 (Homo sapiens) (UniProt P04637); assay: TOX21_p53_BLA_p5_ratio: Tox21 HCT-116 p53 Agonism Beta-lactamase Assay, Ratio, Phase 5 (AID 2283599)
Outline: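 HCT-116 p53-bla cells (4000/well) plated 5 h, dosed with compound (217-fold DMSO dilution) for 16 h at 37 C; CCF4-AM substrate 2 h at room temperature. Activity is the 460/530 nm emission ratio (405 nm excitation), fitted in gain-of-signal direction versus DMSO.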

[7] = TOX21_PR_BLA_Followup_Agonist_viability: Viability Assessment in the Tox21 HEK293 Progesterone Receptor (PR) Agonism Beta-lactamase Follow-Up Assay (AID 2283935);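 also: signal loss means lower viability so actives are cytotoxic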
Outline: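 PR-UAS-bla HEK293T cells in 2% charcoal-stripped FBS medium, plated 6 hr before compound addition, exposed 16 hr at 37C. Viability read by CellTiter-Glo ATP luminescence after 30 min at room temperature, in the same wells as the beta-lactamase readout.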

PGR (gene 5241) = PGR (gene 5241) (UniProt P06401); assay: TOX21_PR_LUC_Followup_Antagonist: Tox21 HEK293 Progesterone Receptor (PR) Antagonism Luciferase Follow-Up Assay (AID 2283938);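 also: curve fitted upward as signal gain over DMSO baseline despite antagonist label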
Outline: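 Luminescence from ONE-Glo was measured 30 min after reagent addition, following 16 h exposure of HEK293-PR-A-luc cells (3,000/well, plated 5 h earlier) to DMSO-dissolved compounds at 37C; DMSO served as baseline.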

[8] = TOX21_PR_LUC_Followup_Antagonist_viability: Viability Assessment in the Tox21 HEK293 Progesterone Receptor (PR) Antagonism Luciferase Follow-Up Assay (AID 2283940)
Outline: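 HEK293-PR-A-luc cells kept in charcoal-stripped FBS medium were plated 5 h before compound addition, then exposed 16 h at 37C; viability read as cellular ATP by luciferase luminescence, loss of signal indicating cytotoxicity.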

[9] = TOX21_PR_LUC_Followup_Agonist_viability: Viability Assessment in the Tox21 HEK293 Progesterone Receptor (PR) Agonism Luciferase Follow-Up Assay (AID 2283941);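 also: loss of signal means cytotoxicity so actives lower viability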
Outline: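 HEK293-PR-A-luc cells, kept in 10% charcoal-stripped FBS medium, were treated with compounds for 16 h at 37C. Viability read as cellular ATP by luciferase-coupled luminescence; loss of signal indicates cytotoxicity.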

Sequence of Cellular tumor antigen p53 (Homo sapiens) (P04637 whole entry, looked up): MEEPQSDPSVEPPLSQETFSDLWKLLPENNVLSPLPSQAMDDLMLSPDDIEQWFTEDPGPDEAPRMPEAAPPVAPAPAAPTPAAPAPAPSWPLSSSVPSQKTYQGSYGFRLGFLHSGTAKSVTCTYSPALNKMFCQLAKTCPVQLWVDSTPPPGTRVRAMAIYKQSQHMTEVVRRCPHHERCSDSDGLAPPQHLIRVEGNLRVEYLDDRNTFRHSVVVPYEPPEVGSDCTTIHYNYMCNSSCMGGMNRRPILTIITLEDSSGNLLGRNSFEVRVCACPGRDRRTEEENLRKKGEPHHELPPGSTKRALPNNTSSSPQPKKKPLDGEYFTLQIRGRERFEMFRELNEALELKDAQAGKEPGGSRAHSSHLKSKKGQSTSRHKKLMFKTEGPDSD
Sequence of PGR (gene 5241) (P06401 whole entry, looked up): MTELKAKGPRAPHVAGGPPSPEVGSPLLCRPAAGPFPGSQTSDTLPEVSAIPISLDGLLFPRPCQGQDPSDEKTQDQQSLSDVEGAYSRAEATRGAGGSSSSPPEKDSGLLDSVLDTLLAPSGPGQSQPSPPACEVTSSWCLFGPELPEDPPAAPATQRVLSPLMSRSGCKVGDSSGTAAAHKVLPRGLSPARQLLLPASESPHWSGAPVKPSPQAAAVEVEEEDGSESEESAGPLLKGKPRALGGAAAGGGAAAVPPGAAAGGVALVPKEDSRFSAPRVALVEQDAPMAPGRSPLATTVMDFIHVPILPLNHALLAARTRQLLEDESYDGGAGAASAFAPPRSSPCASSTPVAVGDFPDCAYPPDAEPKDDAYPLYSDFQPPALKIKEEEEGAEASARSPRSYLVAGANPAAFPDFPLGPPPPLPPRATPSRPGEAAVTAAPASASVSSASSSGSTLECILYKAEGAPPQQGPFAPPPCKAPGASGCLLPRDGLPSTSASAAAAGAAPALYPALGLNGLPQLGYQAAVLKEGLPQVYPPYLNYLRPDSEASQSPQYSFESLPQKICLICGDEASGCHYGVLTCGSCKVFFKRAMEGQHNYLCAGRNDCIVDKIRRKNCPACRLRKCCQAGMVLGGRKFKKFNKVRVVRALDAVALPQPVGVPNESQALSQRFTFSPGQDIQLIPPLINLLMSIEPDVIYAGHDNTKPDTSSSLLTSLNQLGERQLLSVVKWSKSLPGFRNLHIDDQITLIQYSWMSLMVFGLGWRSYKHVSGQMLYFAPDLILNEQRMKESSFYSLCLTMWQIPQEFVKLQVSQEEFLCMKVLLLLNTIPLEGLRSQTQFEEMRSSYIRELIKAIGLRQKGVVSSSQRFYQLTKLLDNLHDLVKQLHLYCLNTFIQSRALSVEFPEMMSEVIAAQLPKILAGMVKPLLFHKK

Question: What does the source list for `O=C(OCC1(COC(=O)c2cccnc2)CCCC(COC(=O)c2cccnc2)(COC(=O)c2cccnc2)C1O)c1cccnc1`?
Answer: outcome [1]: inactive; outcome [2]: inactive; outcome [3]: inactive; outcome [4]: inactive

Question: For `CC(C)C(O)(c1ccc(OC(F)(F)F)cc1)c1cncnc1` (configuration not stated), which outcome [1] is on record?
Answer: inactive

Question: And the outcome [2]?
Answer: inactive

Question: And the outcome [3]?
Answer: inactive

Question: And the outcome [4]?
Answer: inactive

Question: What about the outcome [5] of the same compound?
Answer: inactive

Question: With `CCC(=O)OCC(=O)[C@@]1(OC(=O)CC)[C@@H](C)C[C@H]2[C@@H]3CCC4=CC(=O)C=C[C@]4(C)[C@@]3(F)[C@@H](O)C[C@@]21C` as the compound, how does the outcome [1] read?
Answer: inactive

Question: What about the outcome [2] of the same compound?
Answer: inactive

Question: And the outcome [3]?
Answer: inactive

Question: And the outcome [6]?
Answer: inactive

Question: What about the outcome [5] of the same compound?
Answer: inactive

Question: Which results are given for `CC(C)CCOC(=O)c1ccc(N(C)C)cc1`?
Answer: outcome [1]: inactive; outcome [2]: inactive; outcome [3]: inactive; outcome [6]: inactive; outcome [4]: inactive; outcome [5]: inactive

Question: Which outcome [1] does the source give for `CN(C)c1cc(NC(=O)CNC(C)(C)C)c(O)c2c1C[C@H]1C[C@H]3[C@H](N(C)C)C(=O)C(C(N)=O)=C(O)[C@@]3(O)C(=O)C1=C2O` here?
Answer: inactive

Question: And the outcome [2]?
Answer: inactive

Question: And the outcome [3]?
Answer: inactive

Question: And the outcome [4]?
Answer: inactive

Question: Which outcome [1] does the source give for `Cc1ccc(C2(O)CCN(CCCC(=O)c3ccc(F)cc3)CC2)cc1` here?
Answer: inactive

Question: What about the outcome [2] of the same compound?
Answer: inactive

Question: And the outcome [3]?
Answer: inactive

Question: And the outcome [6]?
Answer: inactive

Question: And the outcome [4]?
Answer: inactive

Question: What about the outcome [5] of the same compound?
Answer: inactive

Question: With `Cc1ccc(Cl)cc1N` as the compound, how does the outcome [1] read?
Answer: inactive

Question: And the outcome [2]?
Answer: inactive

Question: And the outcome [3]?
Answer: inactive

Question: And the outcome [6]?
Answer: inactive

Question: What about the outcome [5] of the same compound?
Answer: inactive

Question: For `CCN(CC)C(=O)c1cccnc1`, which outcome [1] is on record?
Answer: inactive

Question: And the outcome [2]?
Answer: inactive

Question: What about the outcome [3] of the same compound?
Answer: inactive

Question: What about the outcome [4] of the same compound?
Answer: inactive

Question: What about the outcome [5] of the same compound?
Answer: inactive

Question: Which outcome [1] does the source give for `CCOc1ccc(NC(C)=O)cc1N` here?
Answer: inactive

Question: What about the outcome [2] of the same compound?
Answer: inactive

Question: What about the outcome [3] of the same compound?
Answer: inactive

Question: And the outcome [6]?
Answer: inactive

Question: And the outcome [4]?
Answer: inactive

Question: And the outcome [5]?
Answer: inactive

Question: With `C[C@H]1C[C@H]2[C@@H]3CCC4=CC(=O)C=C[C@]4(C)[C@@]3(Cl)[C@@H](O)C[C@]2(C)[C@@]1(O)C(=O)CO` as the compound, how does the outcome [1] read?
Answer: inactive

Question: What about the outcome [2] of the same compound?
Answer: inactive

Question: And the outcome [3]?
Answer: inactive

Question: What about the outcome [4] of the same compound?
Answer: inactive

Question: And the outcome [5]?
Answer: inactive

Question: What about the outcome [7] of the same compound?
Answer: inactive

Question: And the outcome (PGR (gene 5241))?
Answer: inactive

Question: And the outcome [8]?
Answer: inactive

Question: And the outcome [9]?
Answer: inactive

Question: What does the source list for `CC1=C(C)C(=O)C(C(CCCCCC(=O)O)c2ccccc2)=C(C)C1=O` (configuration not stated)?
Answer: outcome [1]: inactive; outcome [2]: inactive; outcome [3]: inactive; outcome [4]: inactive; outcome [5]: inactive

Question: Which results are given for `CN(CCO)CC(O)Cn1cnc2c1c(=O)n(C)c(=O)n2C` (configuration not stated) (tested in a mixture with another compound)?
Answer: outcome [1]: inactive; outcome [2]: inactive; outcome [3]: inactive; outcome [4]: inactive

Question: Which AC50 [1] does the source give for `C[C@H]1O[C@@H](O[C@H]2CC[C@@]3(C)[C@H](CC[C@@H]4[C@@H]3C[C@@H](O)[C@]3(C)[C@@H](C5=CC(=O)OC5)CC[C@]43O)C2)C[C@H](O)[C@@H]1O[C@H]1C[C@H](O)[C@H](O[C@H]2C[C@H](O)[C@H](O[C@@H]3O[C@H](CO)[C@@H](O)[C@H](O)[C@H]3O)[C@@H](C)O2)[C@@H](C)O1` here?
Answer: 0.284 µM (active)

Question: And the AC50 [2]?
Answer: 0.296 µM (active)

Question: What about the AC50 [3] of the same compound?
Answer: 0.337 µM (active)

Question: And the AC50 [4]?
Answer: 0.353 µM (active)

Question: For `CC(C)Nc1cccnc1N1CCN(C(=O)c2cc3cc(NS(C)(=O)=O)ccc3[nH]2)CC1`, which outcome [1] is on record?
Answer: inactive

Question: And the outcome [2]?
Answer: inactive

Question: What about the outcome [3] of the same compound?
Answer: inactive

Question: And the outcome [4]?
Answer: inactive

Question: And the outcome [5]?
Answer: inactive

Question: What does the source list for `Cc1cc(-c2ccc(N=Nc3c(S(=O)(=O)O)cc4cc(S(=O)(=O)O)cc(N)c4c3O)c(C)c2)ccc1N=Nc1c(S(=O)(=O)O)cc2cc(S(=O)(=O)O)cc(N)c2c1O`?
Answer: outcome [1]: inactive; AC50 [2]: 16.3 µM (active); AC50 [3]: 20.6 µM (active); outcome [4]: inactive
